From PubChem BioAssay
Rows were chosen to be rich in hits. Some 3% of all compounds tested hit in one or more screens of this group.
HEK293 viab: cell viability loss counter-screen | Potency, µM (highest dose often 57.1 µM), inactives show at the highest dose activity change, negative = cytotoxicity, most hits filed as cytotoxic | AID 1671193 | HEK-293-SNCA-luc viability, GF-AFC fluorescence, 24 h | 0.12% of 150,000 active;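 note: potency is the fitted concentration of half-maximal effect; 0% = DMSO-treated cells and -100% = medium-only wells without cells; nearly all actives have a fitted effect of over 30% in size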
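HEK-293-SNCA-luc cells (1500/well) plated 24 h, then exposed 24 h to a dilution series; GF-AFC added 30 min at 37C, fluorescence 405/540 nm; normalised to medium-only and DMSO wells, Hill fit.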
IP6K1 inhibitor: blocks human inositol hexakisphosphate kinase 1; IP6K1 kinase, ADP-Glo luminescence, 2 h; active compounds read low; Q92551; 0.81% of 140,000 active; AID 1645851; activity change, % (series mostly up to about 58 µM); in the data active = activity change below about -25%; note: % is set by controls: 0 for no effect and ±100 for the full control effect
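ADP-Glo luminescence measures ADP made by human IP6K1 during a 2 h RT reaction with ATP/IP6 (mix at 1.3 mM/130 uM); top library doses 57.5 and 19.1 uM final.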
SNCA expr inhib: SNCA gene expression inhibition; HEK-293 SNCA-luciferase knock-in, luminescence, 24 h; Potency, µM (top dose mostly 57.2 µM), inactives show at the top dose activity change, negative = inhibition, hits mostly inhibitors; 0.17% of 140,000 active; AID 1671194;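 note: potency is the fitted concentration of half-maximal effect; plate controls were DMSO cells for no effect and cell-free wells for full effect; nearly all actives have a fitted effect of over 45% in size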
KDM5B inhibitor: blocks human KDM5B histone demethylase activity. Q9UGL1. KDM5B demethylase, FDH-coupled NADH fluorescence (FDH is formaldehyde dehydrogenase). Potency, µM (series often up to 57.7 µM), hits mostly inhibitors. 2.6% of 220,000 active. AID 1347165; note: potency is the fitted concentration of half-maximal effect; 0% is about no effect; nearly all actives have a fitted effect of over 70% in size
Target sequence (Q9UGL1 whole entry, looked up): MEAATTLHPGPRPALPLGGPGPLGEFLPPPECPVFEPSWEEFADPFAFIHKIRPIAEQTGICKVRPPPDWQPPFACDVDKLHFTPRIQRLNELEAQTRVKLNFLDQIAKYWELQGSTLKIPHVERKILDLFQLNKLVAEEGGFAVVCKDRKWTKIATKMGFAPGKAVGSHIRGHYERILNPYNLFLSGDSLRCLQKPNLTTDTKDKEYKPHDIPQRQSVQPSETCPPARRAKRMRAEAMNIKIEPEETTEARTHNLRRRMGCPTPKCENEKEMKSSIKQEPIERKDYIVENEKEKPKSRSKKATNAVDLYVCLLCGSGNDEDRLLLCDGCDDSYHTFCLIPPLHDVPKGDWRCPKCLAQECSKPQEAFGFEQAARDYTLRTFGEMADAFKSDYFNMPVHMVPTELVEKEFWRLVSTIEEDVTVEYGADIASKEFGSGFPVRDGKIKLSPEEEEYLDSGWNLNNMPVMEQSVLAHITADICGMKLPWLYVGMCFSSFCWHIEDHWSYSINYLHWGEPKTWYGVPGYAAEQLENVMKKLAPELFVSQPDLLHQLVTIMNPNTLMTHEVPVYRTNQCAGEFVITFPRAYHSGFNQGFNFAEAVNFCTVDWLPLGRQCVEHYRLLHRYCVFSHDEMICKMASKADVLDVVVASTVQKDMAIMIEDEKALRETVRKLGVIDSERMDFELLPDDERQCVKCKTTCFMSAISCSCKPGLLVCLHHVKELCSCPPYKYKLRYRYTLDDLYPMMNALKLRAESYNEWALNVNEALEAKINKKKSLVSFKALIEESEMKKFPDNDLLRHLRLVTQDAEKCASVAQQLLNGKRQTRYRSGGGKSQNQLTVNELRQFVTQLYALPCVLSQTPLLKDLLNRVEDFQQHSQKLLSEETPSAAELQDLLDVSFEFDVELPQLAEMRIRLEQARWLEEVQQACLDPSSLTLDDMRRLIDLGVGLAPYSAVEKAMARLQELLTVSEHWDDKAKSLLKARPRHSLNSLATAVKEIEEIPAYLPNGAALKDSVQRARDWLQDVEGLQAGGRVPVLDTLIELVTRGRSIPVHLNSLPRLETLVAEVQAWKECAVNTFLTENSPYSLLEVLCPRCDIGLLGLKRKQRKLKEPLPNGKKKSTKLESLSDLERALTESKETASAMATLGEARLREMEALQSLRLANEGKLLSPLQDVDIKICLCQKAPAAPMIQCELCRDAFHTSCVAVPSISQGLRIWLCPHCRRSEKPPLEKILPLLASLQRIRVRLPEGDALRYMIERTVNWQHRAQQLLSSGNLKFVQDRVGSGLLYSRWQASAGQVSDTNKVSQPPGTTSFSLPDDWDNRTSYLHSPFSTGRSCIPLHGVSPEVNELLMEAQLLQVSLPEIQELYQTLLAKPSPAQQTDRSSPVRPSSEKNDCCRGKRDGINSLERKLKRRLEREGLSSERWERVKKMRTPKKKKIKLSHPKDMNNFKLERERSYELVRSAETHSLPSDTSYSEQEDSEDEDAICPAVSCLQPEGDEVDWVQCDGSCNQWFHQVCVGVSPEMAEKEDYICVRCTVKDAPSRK
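KDM5BΔAP (200 nM final) in 50 mM HEPES pH 7.5, 0.01% Tween-20 was preincubated 10 min at RT with compound over a concentration range. Substrate mix (H3K4me3 12.5 µM, α-KG 25 µM, Fe²⁺, ascorbate, NAD⁺, FDH) was added, and NADH fluorescence change over 30 min gave dose-response curves.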
IP6K1 inh cnf: confirmation of human IP6K1 inhibitors. recombinant IP6K1 kinase, ADP-Glo luminescence, 2 h. 13% of 1,200 active. shares compounds with IP6K1 inhibitor. AID 1645852. Potency, µM (series often up to 49 µM), without a hit: at the highest dose activity change, negative = inhibition, most hits filed as inhibitors; note: potency is the fitted concentration of half-maximal effect; % is set by controls: 0 for no effect and ±100 for the full control effect; nearly all actives have a fitted effect of over 65% in size
* hit, by the source's call; i = inactive; u = inconclusive; x = no result shown; [ ] = remark or other dose. Unless noted, calls come from the whole dose curve; as a rule, active = well fitted curve in the direction sought with a large enough effect; inconclusive = small, poorly fitted or top-dose-only effect, or another doubt; inactive = no such curve, though single readings can be large; an effect the other way counts as inactive or inconclusive.

SMILES	HEK293 viab	IP6K1 inhibitor	SNCA expr inhib	KDM5B inhibitor	IP6K1 inh cnf
O=C(NCCc1nc(-c2ccccc2)cs1)c1ccc2nccn2c1	u	-41*	-11%	u	u
Cc1ccccc1Cn1cc(CCC(=O)NCc2cccc(Br)c2)c2ccccc21	u	-29*	-18%	u	10%
CCOC(=O)C1c2c(OC)ccc3c2C(=CC(C)(C)CO3)CN1C (stereo not given)	x	21	x	x	x
Cc1cccc(-c2cnc3[nH]cc(CC(N)=O)c3c2)c1	3%[87.6 µM]	-32*	3%[87.6 µM]	32µM*	u
c1cc(-c2nnc([C@H]3CCN(CC4CCCCC4)C3)o2)ccn1	-6%[87.6 µM]	1	2%[87.6 µM]	i	x
COc1ccc(CNC(=O)c2cc3c(-c4ccccc4F)nn(C)c3s2)cc1	-21%	-36*	-10%	u	u
FC(F)(F)c1ccccc1-c1nc(NCc2ccccc2)c2ccccc2n1	x	x	x	x	31%
Cc1ccnc2nc(NC(=O)c3ccccc3Cl)nn12	-4%	-25*	76%	u	-2%
O=C(Cc1c[nH]c2ncc(-c3ccccc3)cc12)NC1CC1	-9%[87.6 µM]	-17	-22%[87.6 µM]	u	x
O=[S+]([O-])(N[C@@H]1C[C@@H]2CO[C@H](c3ccccc3)C[C@@H]2C1)c1ccc(Cl)cc1	x	13	x	x	x
CN(Cc1cccs1)c1nc(-c2ccccc2C(F)(F)F)nc2ccccc12	x	x	x	x	8%
O=C1c2cnc(-c3ccc(F)cc3F)nc2OCCN1Cc1ccc(F)cc1F	-7%[87.6 µM]	6	58%[87.6 µM]	i	x
COc1cccc(-c2c(C(=O)NC(C)C)nc3sccn23)c1	-7%[87.6 µM]	6	40%[87.6 µM]	x	x
C[S+](=O)([O-])CCn1ncc2cc(OCc3cccc(-c4cccnc4)c3)ccc21	-7%[87.6 µM]	-5	21%[87.6 µM]	u	x
Cn1nc(-c2ccccc2F)c2cc(C(=O)NCc3ccc(Cl)cc3)sc21	u	-39*	u	u	u
C=C1CCC2C(C)(C)C(O)CCC2(C)C1CCC(C)CCO (stereo not given)	1%	-30*	x	x	u
CCn1nc(C(=O)N2CCN(S(=O)(=O)c3ccc(C(C)(C)C)cc3)CC2)c2ccccc2c1=O	x	x	x	i	x
COc1ccc(-c2c(-c3cc(C(=O)O)ccn3)ncn2C)cc1	-20%	-35*	x	x	u
O=C(Cn1cc(S(=O)(=O)Cc2cccc(Cl)c2)c2ccccc21)Nc1ccc(F)c(Cl)c1	-17%	-37*	-26%	i	0%
COc1ccc(-c2cccc(C(=O)N3CCN(Cc4ccccc4)CC3)c2)nn1	x	13	x	x	x
c1cc(Nc2cc(C3CC3)[nH]n2)nc(Nc2ccc3nc[nH]c3c2)n1	-36%	-27*	x	x	u
CN1CCOc2c(C(=O)NCc3cnn(C)c3)cc(-c3ccc([S+](C)(=O)[O-])cc3)cc21	-14%[87.6 µM]	-15	-3%[87.6 µM]	u	x
NC(=O)c1cc(S(=O)(=O)NCc2cccc(Br)c2)cs1	-2%	-30*	-22%	i	-15%
Cc1ccc(CNc2oc(-c3ccc(COc4ccc(Cl)cc4)o3)nc2C#N)cc1	4%	-30*	-17%	u	12%
Cc1ccc(S(=O)(=O)N2CCCc3cc(NS(=O)(=O)c4cccc(Cl)c4)ccc32)cc1	-23%	-26*	u	i	6%
SMILES	HEK293 viab	IP6K1 inhibitor	SNCA expr inhib	KDM5B inhibitor	IP6K1 inh cnf
O=C1CCN(C(=O)C2CCCC2)CCCC(C(=O)N2CCN(c3ccccn3)CC2)CCN1 (stereo not given)	9%	-1	18%	u	x
COc1cccc(Cn2c(C)c(CNCc3ccccc3Cl)c(C(=O)O)c2C)c1	-2%	-27*	-20%	i	1%
Cn1cnc2c(F)c(Nc3ccc(Br)cc3F)c(C(=O)NOCCO)cc21	4%	12	-3%	x	-12%
COCc1ccc2c(c1)c(OC(C)(C)C(=O)NCc1ccncc1)nn2CCC(C)C	-6%[87.6 µM]	-7	u	u	x
O=C(Nc1cccc(F)c1)N1Cc2[nH]cnc2C[C@H]1c1nc(-c2ccc(Cl)cc2)no1	u	12	-9%	i	x
O=C(NCC1CC1)c1cc(Br)cn2ccnc12	9%[87.6 µM]	-8	24%[87.6 µM]	u	x
c1ccc(-c2ccnc(NCCOc3cccc4cccnc34)n2)nc1	-29%	-31*	123%	20µM*	-14%
COc1cccc(-c2cc(C(=O)NC3CCCCC3)c3cnn(C)c3n2)c1	x	11	x	x	x
